Holding throughout (format): functional
The target of assay [1] is Solute carrier family 2, facilitated glucose transporter member 1 (Homo sapiens) (UniProt P11166). Kind of assay: ST_JUDE_LEISH: Cytotoxicity at 2uM final concentration against transgenic Leishmania Mexicana promastigotes LmGLUT1 that are glucose transport deficient and complemented with the human glucose transporter GLUT1. Activity is measured by DNA content using SYBR green in vitro.

For assay [2], the target named is Hexose transporter 1 (Plasmodium falciparum) (UniProt O97467). Kind of assay: ST_JUDE_LEISH: Cytotoxicity at 2uM final concentration against transgenic Leishmania Mexicana promastigotes LmPfHT that are glucose transport deficient and complemented with the Plasmodium falciparum hexose transporter. Activity is measured by DNA content using SYBR green in vitro.
Assay [3] concerns the target Glucose transporter (Leishmania mexicana) (UniProt O61059). As to the kind of experiment: ST_JUDE_LEISH: Cytotoxicity at 2uM final concentration against transgenic Leishmania Mexicana promastigotes LmGT2 that are glucose transport deficient and complemented with the L. Mexicana glucose transporter 2. Activity is measured by DNA content using SYBR green in vitro.

As a reminder, the inhibition is the relative decrease from the control value, in per cent.

Solute carrier family 2, facilitated glucose transporter member 1 (Homo sapiens), sequence (P11166 whole entry): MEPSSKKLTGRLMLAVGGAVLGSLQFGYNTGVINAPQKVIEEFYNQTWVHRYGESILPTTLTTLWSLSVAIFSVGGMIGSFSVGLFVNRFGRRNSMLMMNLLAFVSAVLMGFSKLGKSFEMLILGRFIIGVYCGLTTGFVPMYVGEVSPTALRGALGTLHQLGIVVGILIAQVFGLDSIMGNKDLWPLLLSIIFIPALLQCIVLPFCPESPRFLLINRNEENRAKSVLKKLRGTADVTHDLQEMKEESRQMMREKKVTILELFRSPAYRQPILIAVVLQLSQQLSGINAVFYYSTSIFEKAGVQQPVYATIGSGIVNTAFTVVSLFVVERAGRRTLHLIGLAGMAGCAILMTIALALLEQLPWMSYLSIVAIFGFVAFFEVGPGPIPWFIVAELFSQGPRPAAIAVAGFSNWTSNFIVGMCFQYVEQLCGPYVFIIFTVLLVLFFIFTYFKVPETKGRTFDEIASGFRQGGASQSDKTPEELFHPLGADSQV

As to `O=C(Nc1ccc2c(c1)CCC2)N[C@H]1CCN(CCCCCNC(=O)C2CC2c2ccc(Cl)c(Cl)c2)C1` (stereo partly drawn), the values for the inhibition in assay [1], in assay [2] and in assay [3] were -0.7%, 0.43% and -0.01%, respectively.

With `C=CCN1Cc2c(O)cccc2C(c2ccc(O)c(O)c2)C1` (stereo not drawn), the inhibition in assay [1] stood at 6.49%; in assay [2], 5.18%; in assay [3], 4.91%.

Take `COc1ccc(C2CC(=O)C3=C(C2)NC(C)=C(C(=O)OC(C)C)C3c2cccc(O)c2)cc1OC` (stereo not drawn): the inhibition in assay [1] is 4.15%; in assay [2] it was 1.12%; in assay [3], 1.71%.

With `O=C(Nc1ccc(Cn2ncc(N3CCCNCC3)c(Cl)c2=O)cc1)Nc1cc(C(F)(F)F)cc(C(F)(F)F)c1`, the inhibition in assay [1] came out at 2.99%; in assay [2], 1%; in assay [3] it was 1.99%.

Regarding `CCN(CC)CCNc1ccnc2c3ccccc3n(C)c12`, the figures for the inhibition in assay [1], in assay [2] and in assay [3] were -1.54%, 0.22% and -0.19%, respectively.

`COc1c(CNCCCCCCNCc2c(OC)c(OC)c3ccccc3c2OC)c(OC)c2ccccc2c1OC`: the inhibition in assay [1] is 67.6%; in assay [2], 11.8%; in assay [3], 56.7%.

As for `CN(C)CCNCc1nc(-c2ccc3c(Nc4ccc(Cl)cc4F)ccnc3c2)cs1`, the inhibition in assay [1] is 9.87%; in assay [2] it was 8.58%; in assay [3], 10.1%.

On to `Cc1ccccc1C1CCN(C2CCC(NC(=O)/C=C/c3ccc(Cl)cc3)CC2)CC1` (stereo not drawn), for which the inhibition in assay [1] came out at 1.76%; in assay [2], 2.6%; in assay [3], 2.42%.

On to `Fc1cccc2sc(Nc3nc(-c4ccccn4)cs3)nc12`, for which the inhibition in assay [1] was 1.42%; in assay [2], 0.63%; in assay [3], -5.6%.

Regarding `Cn1nc(C(=O)N2CCC(c3[nH]ncc3Cc3ccccc3)CC2)c2ccccc2c1=O`, the inhibition in assay [1] worked out at 0.16%; in assay [2], 2.06%; in assay [3], 2.12%.

Regarding `CCCn1c(Sc2ccc(C#N)c([N+](=O)[O-])c2)nnc1-c1ccc(Cl)cc1`, the inhibition in assay [1] was 2.12%; in assay [2], 3.28%; in assay [3] it was 2.23%.

Take `COc1ccc(NC(=O)Nc2ccc(-c3cccc(-c4nc5cccc(C)c5[nH]4)c3)cc2)cc1`: the inhibition in assay [1] is -1.37%; in assay [2], -1.2%; in assay [3], -0.2%.

Turning to `CCC(CO)NCC(O)Cn1c2ccc(Br)cc2c2cc(Br)ccc21` (stereo not drawn), the results for the inhibition in assay [1], in assay [2] and in assay [3] were 1.9%, -0.92% and -1.57%, respectively.

`CN1CCN(CC(=O)Nc2cccc(-c3ccc(-c4nc5cc(C(F)(F)F)ccc5[nH]4)s3)c2)CC1`: the inhibition in assay [1] worked out at 1.78%; in assay [2], 2.7%; in assay [3], 4.37%.

Turning to `O=C(/C=C/c1ccccc1O)N1CCC(CCN2CCC(c3c[nH]c4ccccc34)CC2)CC1`, the inhibition in assay [1] was -5.26%; in assay [2], -3.35%; in assay [3], -2.57%.

As for `CCNc1cc(C(=O)N[C@@H](Cc2ccccc2)[C@H](O)CNC2(C(C)C)CCC2)cc(N2CCCCS2(=O)=O)c1`, the inhibition was -0.22% in assay [1], 0.75% in assay [2] and -2.45% in assay [3].

With `O=C(Nc1ccc(-c2oc(C(=O)NCCc3cccc(Cl)c3)cc2-c2ccncc2)cc1)Nc1cccc(Cl)c1`, the inhibition is 0.9% in assay [1], 1.65% in assay [2] and 2.92% in assay [3].

In the case of `CCN(Cc1cccc2ccccc12)c1ccc2nc(N)nc(N)c2c1`, the inhibition in assay [1] was found to be 97.2%; in assay [2] it was 99%; in assay [3], 84%.

With `CCCC(=O)NC(c1cccs1)c1cc(Cl)c2cccnc2c1O` (stereo not drawn), the values for the inhibition in assay [1], in assay [2] and in assay [3] were 0.53%, 1.83% and -0.61%, respectively.

As for `CN(C)CCN1CCN(Cc2ccc(-c3cccc(-c4nc5ccccc5[nH]4)c3)cc2)CC1`, the inhibition in assay [1] was -2.11%; in assay [2], -0.12%; in assay [3], -0.98%.

`C=CCOc1ccc(C2C(C(=O)OC)=C(C)NC3=C2C(=O)c2ccccc23)cc1OC` (stereo not drawn): the inhibition in assay [1] is -0.61%; in assay [2], 4.51%; in assay [3], 1.15%.

As for `OC(CNc1ccnc(Nc2ccc(Cl)cc2)n1)c1ccc(C(F)(F)F)cc1` (stereo not drawn), the inhibition was found to be 4.91% in assay [1], 4.91% in assay [2] and 2.64% in assay [3].

For the compound `O=C(c1cc(OC(F)(F)F)ccc1O)N1CCN(c2ccccc2)CC1`, the inhibition in assay [1] amounted to 5.08%; in assay [2] it was 4.52%; in assay [3], 7.06%.

For the compound `CC1=C(C(=O)Nc2cc3cn[nH]c3cc2F)C(c2cccc(NS(C)(=O)=O)c2)CC(=O)N1` (stereo not drawn), the values for the inhibition in assay [1], in assay [2] and in assay [3] were 2.54%, 1.97% and 2.34%, respectively.

`C=CC[C@H](NC(=O)c1ccc(NS(=O)(=O)c2ccc3nc(N)[nH]c(=O)c3c2)cc1)C(=O)OCCCC`: the results for the inhibition in assay [1], in assay [2] and in assay [3] were 0.58%, 0.62% and 1.67%, respectively.

As to `COc1ccc(NS(=O)(=O)c2ccc(C(=O)Nc3ccc(C(F)(F)F)cc3)cc2)cc1N1CCN(CC2CC2)CC1`, the inhibition in assay [1] was 0.55%; in assay [2] it was 0.6%; in assay [3], -7.4%.

Regarding `COc1ccc(CN2CCCN(Cc3cccc(NC(=O)c4ccc5ccccc5c4)c3)CC2)cc1`, the inhibition in assay [1] was determined as 1.59%; in assay [2] it was 1.71%; in assay [3] it was 6.07%.

As for `O=C(/C=C/c1ccc(Cl)c(Cl)c1)NCCCCCN1CCCC(c2c[nH]c3ccccc23)C1` (stereo not drawn), the inhibition in assay [1] amounted to 5.68%; in assay [2], 5.33%; in assay [3] it was 5.49%.

With `O=C(NC1CCCCN(Cc2ccccc2O)C1)c1cccc(Cl)c1` (stereo not drawn), the inhibition is 1.27% in assay [1], 1.65% in assay [2] and -1.89% in assay [3].

`Cn1cccc1CCNCc1ccc(-c2cccc(-c3nc4ccccc4[nH]3)c2)cc1`: the inhibition in assay [1] is 3.79%; in assay [2], 3.07%; in assay [3], 2.55%.

For the compound `CCCN1CCC(c2c[nH]c3ccc(NC(=O)Nc4cccc(Cl)c4Cl)cc23)CC1`, the inhibition in assay [1] worked out at 3.84%; in assay [2], 2.45%; in assay [3], 4.47%.

Turning to `CCOC(=O)c1ccc(NC(=O)Nc2cccc(-c3ccc(-c4nc5cc(F)ccc5[nH]4)cc3)c2)cc1`, the inhibition in assay [1] was 2.21%; in assay [2], 2.88%; in assay [3] it was 0.33%.

Turning to `CC(C)(C)c1ccc2[nH]c(-c3ccc(/C=C/C(=O)NC4CCN(Cc5ccccc5)CC4)cc3)nc2c1`, the inhibition in assay [1] stood at 9.73%; in assay [2], 10.5%; in assay [3], 7.5%.

As to `O=C(NC1CCN(Cc2cccc(C(F)(F)F)c2)CC1)c1ccc(-c2cccc(Cl)c2)s1`, the values for the inhibition in assay [1], in assay [2] and in assay [3] were 3.3%, 2.49% and 5.19%, respectively.

In the case of `CCN(CC)CCN(Cc1ccc(-c2ccc(C(F)(F)F)cc2)cc1)C(=O)Cn1c(CCc2ccc(F)c(C#N)c2)nc(=O)c2ccccc21`, the inhibition in assay [1] worked out at 6.73%; in assay [2], 7.67%; in assay [3], 8.84%.

As for `O=C(Nc1ccc(C(F)(F)F)cc1)c1ccc(S(=O)(=O)NCC2CCCN(CC3CCCCC3)C2)cc1` (stereo not drawn), the inhibition was 2.94% in assay [1], 2.24% in assay [2] and 1.65% in assay [3].
